# Assay results: PubChem BioAssay (Tox21)
# Results filed as inconclusive are left out. Entries that show only a call come without a potency. Active and inactive are the calls of the source. Calls come from the whole dose curve; as a rule, active = well fitted cell-killing curve with a large enough effect in the repeat runs; inconclusive = weak or mixed curves, or effect the other way; inactive = flat fitted curve, though single readings scatter.
# Test: cAMP Responsive Elements (CRE) small molecule antagonists, cell-based qHTS assay: qHTS cell viability counter screen (AID 2060913); note: nearly all actives have a fitted effect of over 40% in size
# Conditions: CRE-bla HEK293T viability, CellTiter-Glo luminescence, 5 h; series mostly up to 92.4 µM
# Summary of the method: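 CRE-bla HEK293T cells (2,000/well, 18 h) given compound plus NKH477 0.25 uM final for 3 h at 37C; viability counter-screen by CellTiter-Glo luminescence in same wells after 30 min.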
# Potency is the fitted concentration of half-maximal effect.
row,SMILES,Potency
1,Cc1cccc(Cl)c1,inactive
2,Cc1ccc(C(C)NC(=O)[C@@H](NC(=O)OC(C)C)C(C)C)cc1 (some centres not stated),inactive
3,NC(=O)N1c2ccccc2CC(=O)c2ccccc21,inactive
4,COc1ccc2nc(NC(=O)Nc3ccccc3)sc2c1,inactive
5,CCCC[P+](C)(CCCC)CCCC,inactive
6,CCCCC(CC)(CO)CO,inactive
7,Cc1oc(=O)oc1CN1CCN(c2cc3c(cc2F)c(=O)c(C(=O)O)c2n3C(C)S2)CC1 (configuration not stated),inactive
8,O=C(Nc1ccccc1)OCC(CN1CCCCC1)OC(=O)Nc1ccccc1 (configuration not stated),inactive
9,NNC(=O)CCCCC(=O)NN,inactive
10,CCN(CC)c1ccc(C(=C2C=CC(=[N+](CC)CC)C=C2)c2ccc(S(=O)(=O)O)cc2S(=O)(=O)[O-])cc1,27.3 µM (active)
11,CCCCCC/C=C/C=O,inactive
12,CN(C)c1ccc(Cc2ccc(N(C)C)cc2)cc1,inactive
13,CC(C)(O)c1ccc(CNC(=O)c2cccnc2Oc2ccc(F)cc2)cc1,inactive
14,O=C(NO)c1ccccc1,inactive
15,CC(=O)/C=C/c1ccco1,inactive
16,Cc1ccc(C)c(O)c1C,inactive
17,CCN1CCCC(OC(=O)C(c2ccccc2)c2ccccc2)C1 (configuration not stated),inactive
18,Cc1nc(-c2ccc3c(c2)CCN(CCC2CCC(NC(=O)/C=C/c4ccc(F)cc4)CC2)CC3)no1 (configuration not stated),inactive
19,CCCCCCCC/C=C\CCCCCCCC(=O)N(CCO)CCO,inactive
20,COc1cc(N)c(Cl)cc1C(=O)NC1CCN(CCCOc2ccc(F)cc2)CC1OC (configuration not stated),inactive
21,COC(=O)NCCC[Si](OC)(OC)OC,inactive
22,Cc1onc(-c2c(Cl)cccc2Cl)c1C(=O)Cl,inactive
